Bioassay records (PubChem)
GLP1R ag: qHTS of GLP-1 Receptor Agonists; Potency, µM (titrated, usually from 45.6 µM), actives largely listed as activators; Glucagon-like peptide 1 receptor (Homo sapiens), P43220; 380,000 compounds, 0.007% hits; HEK293 GLP-1R CRE-luciferase, luminescence, 4-6 h; cells express a hypersensitive GLP-1R form
PTHR1 agonist: qHTS for PTHR1 Agonists: Primary Screen | Parathyroid hormone/parathyroid hormone-related peptide receptor (Homo sapiens), Q03431 | HEK293 GP2 PTHR1 cells, GloSensor cAMP luminescence, 1 h | Potency, µM (series often up to 115 µM), usual class: activators | 410,000 compounds, 0.075% hits | AID 743266, 2014; note: nearly all actives have a fitted effect of over 55% in size
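HEK-293-derived GP2 cells expressing PTHR1 and a GloSensor cAMP reporter, 3,000/well, plated overnight, given luciferin plus IBMX (each 0.5 mM as added) for 1 h at 37 °C, then compound for 1 h at 37 °C. Luminescence was read after 15 min at room temperature.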
GLP-1R inv ag: qHTS of GLP-1 Receptor Inverse Agonists (Inhibition Mode). HEK293 GLP-1R CRE-luciferase, luminescence, 24 h; GLP-1R form is constitutively active. Glucagon-like peptide 1 receptor (Homo sapiens), P43220. 410,000 compounds, 1.6% hits. Potency, µM (top dose mostly 38.3 µM), actives largely listed as inhibitors; note: nearly all actives have a fitted effect of over 55% in size
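GLP-1R inverse agonism mode: basal reporter luminescence in engineered HEK293 cells measured after one day of compound exposure at 37 deg C, with a 12 min room-temperature detection step.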
GLS inh: qHTS for Inhibitors of Glutaminase (GLS). Glutaminase kidney isoform, mitochondrial (Homo sapiens), O94925. GLS enzymatic activity, qHTS titration. Potency, µM (highest dose often 45.5 µM), most hits filed as inhibitors. 410,000 compounds, 0.21% hits. AID 624170, 2012
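Coupled fluorescence readout: glutamate oxidase/HRP/Amplex Red detect glutamate formed by hKGA from L-glutamine (1 mM solution added). Buffer 45 mM KH2PO4 pH 8.2, 0.02% Tween-20; reads at t0 and 30 min RT.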
ALOX12 inh: Primary qHTS assay for inhibitors of human arachidonate 12S-lipoxygenase (ALOX12): Round 2 | Polyunsaturated fatty acid lipoxygenase ALOX12 (Homo sapiens), P18054 | purified 12hLO, xylenol orange hydroperoxide absorbance | Potency, µM (top dose mostly 108 µM), usual class: inhibitors | 580,000 compounds, 1.1% hits | AID 1671190, 2021
Target sequence (P18054 whole entry, looked up): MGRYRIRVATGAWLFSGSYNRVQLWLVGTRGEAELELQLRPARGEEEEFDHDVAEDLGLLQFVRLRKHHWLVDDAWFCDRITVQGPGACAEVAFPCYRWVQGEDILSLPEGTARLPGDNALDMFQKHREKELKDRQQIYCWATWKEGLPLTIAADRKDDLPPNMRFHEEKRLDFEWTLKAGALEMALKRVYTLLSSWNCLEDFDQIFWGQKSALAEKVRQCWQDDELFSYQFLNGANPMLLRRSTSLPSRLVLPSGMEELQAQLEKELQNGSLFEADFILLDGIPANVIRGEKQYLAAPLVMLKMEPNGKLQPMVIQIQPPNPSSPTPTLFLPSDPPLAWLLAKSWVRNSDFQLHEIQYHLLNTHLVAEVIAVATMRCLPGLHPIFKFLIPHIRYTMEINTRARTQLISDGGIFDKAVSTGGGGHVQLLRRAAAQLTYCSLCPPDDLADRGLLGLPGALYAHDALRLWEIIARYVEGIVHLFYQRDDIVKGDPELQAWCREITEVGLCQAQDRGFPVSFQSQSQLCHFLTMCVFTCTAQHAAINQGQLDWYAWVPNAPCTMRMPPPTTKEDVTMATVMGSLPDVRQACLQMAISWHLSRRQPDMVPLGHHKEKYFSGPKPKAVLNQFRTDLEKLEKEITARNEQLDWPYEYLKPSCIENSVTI
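Purified human 12hLO (150 nM final) in 25 mM Hepes, 0.01% Triton X-100, pH 7.0 was preincubated 15 min at room temperature with compound. Then 40 uM arachidonic acid was added, 30 min. Hydroperoxide was read by Fe-XO absorbance ratio 573/405 nm.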
GRP78 ERSR act: qHTS for Inducers of the Endoplasmic Reticulum Stress Response (ERSR) in Human Glioma: qHTS | U87-MG GRP78 promoter luciferase reporter, 16 h | Potency, µM, usual class: activators | 420,000 compounds, 0.02% hits; note: series mostly up to about 76 µM; nearly all actives have a fitted effect of over 35% in size
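Stably transfected U87-MG glioma cells carrying a GRP78-based luciferase sensor; 16 h compound incubation. Luminescence end-point read 10 min after Bright-Glo addition at room temperature.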
Of the large screens only hits and unclear results are named; the others gave an inactive call; ! = not active in a repeat. A selection: hits, their analogues and other compounds. The true share with any hit is near 2.3%. Calls come from the whole dose curve; as a rule, active = well fitted curve in the direction sought with a large enough effect; inconclusive = small, poorly fitted or top-dose-only effect, or another doubt; inactive = no such curve, though single readings can be large; an effect the other way counts as inactive or inconclusive.

CCn1c(SC(C)C(=O)Nc2cccc(F)c2)nc2ccccc2c1=O (configuration not stated)	none (no result: GLP1R ag, PTHR1 agonist, GLP-1R inv ag, GLS inh, GRP78 ERSR act)
CCOC(=O)CNC(=S)N(Cc1cccs1)C1CCCCC1	GLP-1R inv ag inconclusive
S=C(NCCc1ccccc1)N1CCC2CC1c1cc(-c3ccc4c(c3)OCO4)ccc12 (configuration not stated)	GLP-1R inv ag inconclusive, ALOX12 inh 28µM
Cc1nc(S/C(=C\c2ccc(OCc3ccccc3Cl)cc2)C(=O)O)n[nH]1	none
Cn1ccc2c(C(=O)NCc3cccnc3)nc(-c3ccccc3C(F)(F)F)cc21	none (no result: GLP1R ag, PTHR1 agonist, GLP-1R inv ag, GLS inh, GRP78 ERSR act)
Cn1c(=O)c2c(ncn2CC(COCc2ccccc2F)OCc2ccccc2F)n(C)c1=O (configuration not stated)	none (no result: GLP1R ag, PTHR1 agonist, GLP-1R inv ag, GLS inh, GRP78 ERSR act)
CCCOc1ccc(NC(=O)COc2ccc(F)cc2)c2cccnc12	none (no result: GLP1R ag, PTHR1 agonist, GLP-1R inv ag, GLS inh, GRP78 ERSR act)
CCC1Oc2ccc(NS(=O)(=O)c3ccccc3)cc2CN(Cc2ccc(F)cc2)C1=O (configuration not stated)	ALOX12 inh 14µM (no result: GLP1R ag, PTHR1 agonist, GLP-1R inv ag, GLS inh, GRP78 ERSR act)
CCOc1ccc(CNCc2cccn2-c2nnc(N3CCN(C)CC3)s2)cc1	none (no result: GLP1R ag, PTHR1 agonist, GLP-1R inv ag, GLS inh, GRP78 ERSR act)
Cc1ccc(NC(=O)CCN2C(=O)c3ccccc3Sc3ncccc32)cc1	PTHR1 agonist 50µM!
Cc1ccc(-c2noc(CCn3c(=O)[nH]c4cc5c(cc4c3=O)OCO5)n2)cc1	none (no result: GLP1R ag, PTHR1 agonist, GLP-1R inv ag, GLS inh, GRP78 ERSR act)
Cc1cnc(NC(=O)c2csc3ccccc23)s1	none (no result: GLP1R ag, PTHR1 agonist, GLP-1R inv ag, GLS inh, GRP78 ERSR act)
CCN1CCN(C(=O)c2ccc3c(=O)n(Cc4ccccc4OC)c(=S)[nH]c3c2)CC1	GLS inh 11µM, ALOX12 inh inconclusive
COc1ccc(C2CC(c3ccc(F)cc3)=NN2c2ccccc2)cc1OC (configuration not stated)	GLP-1R inv ag 10µM
Cc1nc(S/C(=C\c2ccc(-c3ccc(C(=O)O)c(Cl)c3)o2)C(=O)O)n[nH]1	GLS inh 16µM, ALOX12 inh inconclusive
CCN(CC)S(=O)(=O)c1ccc2c(c1)N(CC(=O)N1CCN(c3cc(Cl)ccc3C)CC1)C(=O)CO2	none (no result: GLP1R ag)
O=C(c1cccc(C(F)(F)F)c1)N1CCC(c2nn(-c3ccc(Cl)cc3)c(=O)[nH]2)CC1	ALOX12 inh 10µM (no result: GLP1R ag, PTHR1 agonist, GLP-1R inv ag, GLS inh, GRP78 ERSR act)
O=C(NC(NC(=S)Nc1c(Cl)cccc1Cl)C(Cl)(Cl)Cl)c1cccc([N+](=O)[O-])c1 (configuration not stated)	GLP-1R inv ag 5µM, ALOX12 inh inconclusive
Cc1ccc(C2c3[nH]c4ccccc4c3CCN2C(=O)CSCc2ccc(F)cc2)cc1 (configuration not stated)	GLP-1R inv ag inconclusive (no result: GLP1R ag)
CN(C)Cc1cc(C(F)(F)F)ccc1C(O)(c1ccccc1)c1ccccc1	GLP-1R inv ag 8.9µM
CC(SC1CCCC1)C(=O)Nc1ccc(Cl)cc1Cl (configuration not stated)	none (no result: GLP1R ag, PTHR1 agonist, GLP-1R inv ag, GLS inh, GRP78 ERSR act)
N#CCCCOC(=O)c1cc(-c2cccs2)nc2ccccc12	none (no result: GLP1R ag, PTHR1 agonist, GLP-1R inv ag, GLS inh, GRP78 ERSR act)
CCOc1cccc(CC(=O)N2CCc3c([nH]c4ccccc34)C2c2ccc(Cl)cc2)c1OCC (configuration not stated)	GLP-1R inv ag 10µM (no result: GLP1R ag)
O=C(O)C1Sc2[nH]c(=O)sc2C2c3ccc(O)cc3OC(=O)C12 (configuration not stated)	GLS inh 8.9µM, ALOX12 inh inconclusive
O=C(/C=C/c1ccc(Cl)cc1Cl)Nc1cccc(S(=O)(=O)NC2=NCCCCC2)c1	GLP-1R inv ag 10µM
CC1CCN(C(=S)c2cn(Cc3ccccc3F)c3ccccc23)CC1	GLP-1R inv ag 10µM, ALOX12 inh inconclusive
CC(C)C(O)(C(=O)NNc1ccccc1)C(C)C	GLS inh 13µM
Cc1cccc(N2CCN(c3ccc(NC(=O)c4ccccc4)cc3C(=O)O)CC2C)c1 (configuration not stated)	ALOX12 inh inconclusive (no result: GLP1R ag, GRP78 ERSR act)
Cc1nc(-n2nc(C)c(Cl)c2C)sc1C(=O)N1CCC(C)CC1	none (no result: GLP1R ag, PTHR1 agonist, GLP-1R inv ag, GLS inh, GRP78 ERSR act)
Cc1cccc(NC(=S)NC2CCCC2)n1	GLP-1R inv ag 4.5µM, ALOX12 inh 45µM
CC(C)NCCOc1cccc(Br)c1	none
CCCN(Cc1cccs1)C(=O)Nc1cc(Cl)ccc1OC	none (no result: GLP1R ag, PTHR1 agonist, GLP-1R inv ag, GLS inh, GRP78 ERSR act)
Cc1ccc([N+](=O)[O-])cc1S(=O)(=O)N1CCNCC1	GLS inh inconclusive
Fc1ccc(C2=NN(c3ccccc3)C(c3ccco3)C2)cc1 (configuration not stated)	GLP-1R inv ag inconclusive, ALOX12 inh inconclusive
Cc1cc(C)c(C(=O)CSc2nnnn2C)cc1C	none (no result: GLP1R ag, PTHR1 agonist, GLP-1R inv ag, GLS inh, GRP78 ERSR act)
COc1ccc(-c2cc(-c3ccccc3)nc3c2COc2ccccc2-3)cc1	none
Cc1ccnc(NC(=O)CCC(=O)c2cccs2)c1	GLP-1R inv ag 5.6µM
NC(=S)N/N=C/c1c(Cl)cccc1Cl	none (no result: GLP1R ag, PTHR1 agonist, GLP-1R inv ag, GLS inh, GRP78 ERSR act)
O=C1CCCC(O)=C1N=Nc1ccc(C(=O)O)cc1	GLS inh 11.2µM, ALOX12 inh inconclusive
